Records with an inconclusive call do not appear. Active and inactive are the calls of the source. Rule for the calls: active = hit-call score of the fitted dose curve at least 0.9, where 1 is the maximum; inconclusive = response in the unintended direction; inactive = score below 0.9.

The results in this text go back to PubChem BioAssay (EPA / NIEHS).

For assay [1], the target named is bovine Dopamine Receptor (DR), Non-selective Binding, DRD1 (gene 281125) (UniProt Q95136). Put plainly: NVS_GPCR_bDR_NonSelective: NovaScreen (NVS) G Protein-Coupled Receptor Assay for bovine Dopamine Receptor (DR), Non-selective Binding (AID 2283241). The method in brief:
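Bovine striatal membranes; radioligand displacement read by filtration and scintillation counting 1 h after dosing, loss of signal vs DMSO. Screened in duplicate at 25 uM, then concentration-response for hits.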

In assay [2] the target is human Serotonin, 5-Hydroxytryptamine Receptor 2A (5HT2A), HTR2A (gene 3356) (UniProt P28223). Put plainly: NVS_GPCR_h5HT2A: NovaScreen (NVS) G Protein-Coupled Receptor Assay for human Serotonin, 5-Hydroxytryptamine Receptor 2A (5HT2A) (AID 2283249). An outline of the steps:
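Human cortex membranes, cell-free radioligand binding; filter-based scintillation read 1.5 h after dosing. Duplicate screen at 25 uM first; displacement of specific binding (loss of signal) versus DMSO.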

The subject of assay [3] is bovine Histamine 1 Receptor (H1), gene 281231. Put plainly: NVS_GPCR_bH1: NovaScreen (NVS) G Protein-Coupled Receptor Assay for bovine Histamine 1 Receptor (H1) (AID 2283246). An outline of the steps: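 Radioligand displacement on bovine cerebellar membranes, 1 h after dosing, filter-based scintillation read-out; loss of signal vs DMSO. Duplicate single-concentration screen at 25 uM, then concentration-response up to 50 uM for hits.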

Assay [4] addresses rat Constitutive Nitric Oxide Synthase (CNOS), Nos1 (gene 24598) (UniProt P29476). Put plainly: NVS_ENZ_rCNOS: NovaScreen (NVS) Enzymatic Assay for rat Constitutive Nitric Oxide Synthase (CNOS) (AID 2283236). The method in brief: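 Enzyme activity in rat brain membrane preparation, read 1 h after dosing by filter-based radiometric scintillation counting. Primary screen in duplicate at 25 uM; actives (e.g., ≥30% inhibition) then run in concentration-response up to 50 uM.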

For assay [5], the target named is Adenosine receptor A1 (Bos taurus) (UniProt P28190). Put plainly: NVS_GPCR_bAdoR_NonSelective: NovaScreen (NVS) G Protein-Coupled Receptor Assay for bovine Adenosine Receptor (AdoR), Non-selective Binding (AID 2283244). Here is the method:
NVS_GPCR_bAdoR_NonSelective is a biochemical, single-readout assay that uses extracted gene-proteins from Bovine striatal membranes in a tissue-based cell-free assay. Measurements were taken 1 hour after chemical dosing in a 96-well plate.NVS_GPCR_bAdoR_NonSelective is one of one assay component(s) measured or calculated from the NVS_GPCR_bAdoR_NonSelective assay. It is designed to make measurements of radioligand binding, a form of binding reporter, as detected with scintillation counting signals by Filter-based radiodetection technology.Data from the assay component NVS_GPCR_bAdoR_NonSelective was analyzed into 1 assay endpoint. This assay endpoint, NVS_GPCR_bAdoR_NonSelective, was analyzed in the positive analysis fitting direction relative to DMSO as the negative control and baseline of activity. Using a type of binding reporter, loss-of-signal activity can be used to understand changes in the binding as they relate to the gene ADORA1. Furthermore, this assay endpoint can be referred to as a primary readout, because the performed assay has only produced 1 assay endpoint. To generalize the intended target to other relatable targets, this assay endpoint is annotated to the gpcr intended target family, where the subfamily is rhodopsin-like receptor.
Binding assays used specific radioligands (tritiated, iodinated) with non-radioactive competitive displacement ligands in agonist or antagonist protocols (as indicated) and various reference compounds and inhibitors to titrate specific binding to receptors and transporters. Most enzyme assays (CYPs, kinases, phosphatases, proteases, HDACs) used recombinant protein and specific substrates (fluorescence mostly, some colorimetric and radioactive) and inhibitors, followed by a biochemical separation of substrate and product. All assays for the biochemical HTS were initially run in duplicate at a single concentration (10 uM for CYP450 assays and 25 uM for all others). Assay-chemical combinations meeting a pre-defined threshold (e.g., 30% inhibition and other criteria defined below) were then run in singleton concentration-response format with maximum concentration of 20 uM for CYPs and 50 uM for all others. Each assay was run with positive and negative controls, and concurrent controls on every plate. The follow-up (secondary) screen tested active chemical-pairs in concentration series, as well as a few additional assays not tested in the primary screen, some selected negative inactives, and several cases re-run in the concentration series for confirmatory purposes.

Assay [6] deals with sheep Cyclooxygenase-1 (Cox1), PTGS1 (gene 443551) (UniProt P05979). Put plainly: NVS_ENZ_oCOX1: NovaScreen (NVS) Enzymatic Assay for sheep Cyclooxygenase-1 (Cox1) (AID 2283239).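 Note: actives reduce cyclooxygenase activity so potencies are for inhibitors.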 An outline of the steps:
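Cell-free colorimetric assay of enzyme activity in a native extract of ovine seminal vesicles. Absorbance was read 0.66 hour after compound addition. Loss of signal relative to the DMSO negative control was scored, with actives from the 25 uM duplicate primary screen retested in concentration series.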

Assay [7] concerns the target guinea pig Leukotriene D4 Receptor (LTD4), CYSLTR1 (gene 100135514) (UniProt Q2NNR5). Put plainly: NVS_GPCR_gLTD4: NovaScreen (NVS) G Protein-Coupled Receptor Assay for guinea pig Leukotriene D4 Receptor (LTD4) (AID 2283248). An outline of the steps: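 Radioligand displacement on guinea pig lung membranes, 1 h incubation, filtration and scintillation counting; DMSO as negative control. Duplicate 25 uM primary screen, then singleton concentration-response up to 50 uM.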

Assay [8] concerns guinea pig Leukotriene B4 Receptor (LTB4), gene 100379538. Put plainly: NVS_GPCR_gLTB4: NovaScreen (NVS) G Protein-Coupled Receptor Assay for guinea pig Leukotriene B4 Receptor (LTB4) (AID 2283247). An outline of the steps: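 Radioligand displacement on guinea pig spleen membranes, filter-based scintillation counting 2 h after dosing. Primary duplicate single point at 25 uM; hits over threshold (e.g. 30% inhibition) run in concentration-response up to 50 uM, DMSO baseline.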

In assay [9] the target is sheep Cyclooxygenase-2 (Cox2), PTGS2 (gene 443460) (UniProt P79208). Put plainly: NVS_ENZ_oCOX2: NovaScreen (NVS) Enzymatic Assay for sheep Cyclooxygenase-2 (Cox2) (AID 2283231). How it is done:
NVS_ENZ_oCOX2 is a biochemical, single-readout assay that uses extracted gene-proteins from Ovine placenta in a tissue-based cell-free assay. Measurements were taken 0.66 hour after chemical dosing in a 96-well plate.NVS_ENZ_oCOX2 is one of one assay component(s) measured or calculated from the NVS_ENZ_oCOX2 assay. It is designed to make measurements of enzyme activity, a form of enzyme reporter, as detected with absorbance signals by Colorimetric technology.Data from the assay component NVS_ENZ_oCOX2 was analyzed into 1 assay endpoint. This assay endpoint, NVS_ENZ_oCOX2, was analyzed in the positive analysis fitting direction relative to DMSO as the negative control and baseline of activity. Using a type of enzyme reporter, loss-of-signal activity can be used to understand changes in the enzymatic activity as they relate to the gene PTGS2. Furthermore, this assay endpoint can be referred to as a primary readout, because this assay has produced multiple assay endpoints where this one serves a enzymatic activity function. To generalize the intended target to other relatable targets, this assay endpoint is annotated to the oxidoreductase intended target family, where the subfamily is cyclooxygenase.
Binding assays used specific radioligands (tritiated, iodinated) with non-radioactive competitive displacement ligands in agonist or antagonist protocols (as indicated) and various reference compounds and inhibitors to titrate specific binding to receptors and transporters. Most enzyme assays (CYPs, kinases, phosphatases, proteases, HDACs) used recombinant protein and specific substrates (fluorescence mostly, some colorimetric and radioactive) and inhibitors, followed by a biochemical separation of substrate and product. All assays for the biochemical HTS were initially run in duplicate at a single concentration (10 uM for CYP450 assays and 25 uM for all others). […]

A short description of assay [10]: NVS_GPCR_bNPY_NonSelective: NovaScreen (NVS) G Protein-Coupled Receptor Assay for bovine Neuropeptide Y (NPY) Receptor, Non-selective Binding (AID 2283245). The method in brief: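 Bovine hippocampal membranes incubated 1 hour with radioligand and test chemical. Bound ligand measured by filter-based scintillation counting. Single-concentration screen at 25 uM in duplicate, then concentration-response up to 50 uM.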

Chain of sheep Cyclooxygenase-2 (Cox2), PTGS2 (gene 443460) (P79208 whole entry, looked up): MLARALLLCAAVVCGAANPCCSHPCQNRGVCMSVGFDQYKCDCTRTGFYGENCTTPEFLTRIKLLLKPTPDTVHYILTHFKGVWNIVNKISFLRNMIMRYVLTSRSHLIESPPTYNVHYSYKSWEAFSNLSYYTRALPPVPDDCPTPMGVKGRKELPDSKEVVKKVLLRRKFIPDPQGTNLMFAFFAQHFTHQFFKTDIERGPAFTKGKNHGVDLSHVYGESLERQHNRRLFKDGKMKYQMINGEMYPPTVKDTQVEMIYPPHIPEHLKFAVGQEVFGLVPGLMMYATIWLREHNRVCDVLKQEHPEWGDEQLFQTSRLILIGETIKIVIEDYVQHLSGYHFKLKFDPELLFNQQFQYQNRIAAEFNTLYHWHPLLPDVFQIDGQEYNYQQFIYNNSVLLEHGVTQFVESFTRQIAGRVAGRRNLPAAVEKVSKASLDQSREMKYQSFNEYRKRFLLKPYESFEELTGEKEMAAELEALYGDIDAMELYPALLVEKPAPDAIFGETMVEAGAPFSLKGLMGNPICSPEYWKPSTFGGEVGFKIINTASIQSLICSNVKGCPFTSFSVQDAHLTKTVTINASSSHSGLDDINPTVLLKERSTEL
Chain of guinea pig Leukotriene D4 Receptor (LTD4), CYSLTR1 (gene 100135514) (Q2NNR5 whole entry, looked up): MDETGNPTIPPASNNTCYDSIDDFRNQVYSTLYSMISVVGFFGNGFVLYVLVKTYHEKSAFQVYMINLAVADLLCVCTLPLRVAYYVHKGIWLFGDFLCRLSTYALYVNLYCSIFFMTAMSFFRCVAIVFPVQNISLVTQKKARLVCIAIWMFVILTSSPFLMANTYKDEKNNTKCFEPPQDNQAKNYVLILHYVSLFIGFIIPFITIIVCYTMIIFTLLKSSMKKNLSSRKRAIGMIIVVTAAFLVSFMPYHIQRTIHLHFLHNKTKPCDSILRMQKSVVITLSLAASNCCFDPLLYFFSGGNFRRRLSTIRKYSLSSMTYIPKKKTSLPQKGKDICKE
Chain of human Serotonin, 5-Hydroxytryptamine Receptor 2A (5HT2A), HTR2A (gene 3356) (P28223 whole entry, looked up): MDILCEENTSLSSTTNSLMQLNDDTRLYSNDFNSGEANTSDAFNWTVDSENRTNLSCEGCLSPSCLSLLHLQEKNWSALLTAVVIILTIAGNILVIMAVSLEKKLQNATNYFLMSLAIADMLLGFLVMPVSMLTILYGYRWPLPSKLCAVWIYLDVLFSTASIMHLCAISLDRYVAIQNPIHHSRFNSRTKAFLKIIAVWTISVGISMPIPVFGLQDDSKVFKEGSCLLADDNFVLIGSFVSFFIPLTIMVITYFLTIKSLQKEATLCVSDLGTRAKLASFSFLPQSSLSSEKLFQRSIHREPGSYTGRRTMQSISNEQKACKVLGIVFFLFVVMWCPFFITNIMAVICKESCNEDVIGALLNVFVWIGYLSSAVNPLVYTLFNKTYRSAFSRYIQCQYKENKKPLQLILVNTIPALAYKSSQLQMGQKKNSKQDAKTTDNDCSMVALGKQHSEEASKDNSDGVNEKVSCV
Chain of sheep Cyclooxygenase-1 (Cox1), PTGS1 (gene 443551) (P05979 whole entry, looked up): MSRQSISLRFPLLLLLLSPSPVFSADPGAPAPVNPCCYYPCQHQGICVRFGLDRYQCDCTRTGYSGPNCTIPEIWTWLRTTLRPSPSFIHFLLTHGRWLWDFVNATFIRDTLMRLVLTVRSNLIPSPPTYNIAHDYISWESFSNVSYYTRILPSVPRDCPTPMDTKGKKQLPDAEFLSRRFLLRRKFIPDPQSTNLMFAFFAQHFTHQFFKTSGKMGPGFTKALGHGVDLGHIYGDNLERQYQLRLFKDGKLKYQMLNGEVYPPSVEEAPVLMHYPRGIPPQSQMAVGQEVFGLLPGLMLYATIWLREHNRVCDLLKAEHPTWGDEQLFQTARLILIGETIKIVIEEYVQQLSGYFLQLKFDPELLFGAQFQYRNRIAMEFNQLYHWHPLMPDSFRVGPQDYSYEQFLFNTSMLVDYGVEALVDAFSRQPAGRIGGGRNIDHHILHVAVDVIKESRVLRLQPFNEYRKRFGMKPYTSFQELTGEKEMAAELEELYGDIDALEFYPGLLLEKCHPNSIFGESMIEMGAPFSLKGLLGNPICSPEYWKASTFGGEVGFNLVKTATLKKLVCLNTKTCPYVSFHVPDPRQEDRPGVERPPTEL
Chain of rat Constitutive Nitric Oxide Synthase (CNOS), Nos1 (gene 24598) (P29476 whole entry, looked up): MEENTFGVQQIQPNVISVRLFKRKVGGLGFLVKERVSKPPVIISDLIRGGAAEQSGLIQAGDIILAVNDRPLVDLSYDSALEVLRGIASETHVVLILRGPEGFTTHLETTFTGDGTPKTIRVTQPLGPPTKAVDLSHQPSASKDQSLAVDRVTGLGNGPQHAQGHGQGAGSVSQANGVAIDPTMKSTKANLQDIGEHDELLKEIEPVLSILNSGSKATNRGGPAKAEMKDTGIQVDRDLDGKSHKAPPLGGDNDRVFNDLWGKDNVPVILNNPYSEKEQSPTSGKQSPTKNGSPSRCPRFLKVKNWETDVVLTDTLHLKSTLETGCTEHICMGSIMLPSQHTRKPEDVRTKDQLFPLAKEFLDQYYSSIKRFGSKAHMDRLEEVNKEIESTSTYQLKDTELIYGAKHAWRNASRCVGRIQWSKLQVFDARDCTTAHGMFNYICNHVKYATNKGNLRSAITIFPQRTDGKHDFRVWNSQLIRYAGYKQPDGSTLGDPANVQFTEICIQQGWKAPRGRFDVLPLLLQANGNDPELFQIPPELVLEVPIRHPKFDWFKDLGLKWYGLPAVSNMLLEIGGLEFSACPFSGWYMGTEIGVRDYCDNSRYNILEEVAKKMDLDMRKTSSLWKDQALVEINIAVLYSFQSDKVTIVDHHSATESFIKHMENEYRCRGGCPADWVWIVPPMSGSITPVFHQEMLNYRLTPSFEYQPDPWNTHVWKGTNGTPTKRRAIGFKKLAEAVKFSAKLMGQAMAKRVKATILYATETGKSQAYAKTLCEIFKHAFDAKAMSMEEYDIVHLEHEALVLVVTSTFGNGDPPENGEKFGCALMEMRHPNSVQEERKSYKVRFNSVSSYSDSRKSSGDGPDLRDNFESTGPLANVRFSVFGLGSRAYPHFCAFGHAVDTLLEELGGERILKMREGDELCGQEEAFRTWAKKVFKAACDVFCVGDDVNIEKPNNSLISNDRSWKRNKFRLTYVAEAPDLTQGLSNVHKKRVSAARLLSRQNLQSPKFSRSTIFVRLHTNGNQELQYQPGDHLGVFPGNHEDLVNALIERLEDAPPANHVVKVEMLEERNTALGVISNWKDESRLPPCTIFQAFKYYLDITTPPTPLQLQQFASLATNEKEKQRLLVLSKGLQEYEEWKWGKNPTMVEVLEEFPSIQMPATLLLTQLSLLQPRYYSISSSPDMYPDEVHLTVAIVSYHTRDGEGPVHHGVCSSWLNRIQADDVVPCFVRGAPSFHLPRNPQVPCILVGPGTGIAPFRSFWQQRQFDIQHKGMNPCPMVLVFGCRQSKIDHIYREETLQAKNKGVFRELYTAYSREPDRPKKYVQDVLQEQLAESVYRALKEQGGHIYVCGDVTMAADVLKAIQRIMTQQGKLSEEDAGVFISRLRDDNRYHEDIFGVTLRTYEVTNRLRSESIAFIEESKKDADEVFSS
Chain of Adenosine receptor A1 (Bos taurus) (P28190 whole entry, looked up): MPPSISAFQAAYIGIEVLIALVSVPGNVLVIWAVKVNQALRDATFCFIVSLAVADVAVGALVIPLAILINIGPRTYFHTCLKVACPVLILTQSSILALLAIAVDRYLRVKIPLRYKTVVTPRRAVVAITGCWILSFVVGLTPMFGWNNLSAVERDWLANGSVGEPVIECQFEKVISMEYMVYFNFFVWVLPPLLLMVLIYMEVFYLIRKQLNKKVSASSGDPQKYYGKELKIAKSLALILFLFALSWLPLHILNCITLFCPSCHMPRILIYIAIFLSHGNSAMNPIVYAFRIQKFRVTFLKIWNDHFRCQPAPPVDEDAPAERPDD
Chain of bovine Dopamine Receptor (DR), Non-selective Binding, DRD1 (gene 281125) (Q95136 whole entry, looked up): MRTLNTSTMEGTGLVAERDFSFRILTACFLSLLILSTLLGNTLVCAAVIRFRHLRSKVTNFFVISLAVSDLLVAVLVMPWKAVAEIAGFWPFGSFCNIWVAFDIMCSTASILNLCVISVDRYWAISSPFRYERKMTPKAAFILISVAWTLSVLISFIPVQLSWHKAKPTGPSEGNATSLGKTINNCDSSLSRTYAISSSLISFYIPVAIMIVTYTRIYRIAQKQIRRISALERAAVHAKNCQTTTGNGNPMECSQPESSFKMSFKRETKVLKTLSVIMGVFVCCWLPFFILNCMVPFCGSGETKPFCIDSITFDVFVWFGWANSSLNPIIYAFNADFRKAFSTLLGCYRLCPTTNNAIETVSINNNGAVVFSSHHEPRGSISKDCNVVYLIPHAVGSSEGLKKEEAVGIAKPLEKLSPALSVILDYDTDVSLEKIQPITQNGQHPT

The term AC50 denotes the midpoint of the concentration-response curve, whichever way the signal moves. Regarding `CC(=O)NC1(c2cccc(F)c2)CCN(CC[C@@]2(c3ccc(Cl)c(Cl)c3)CN(c3ccccc3)C(=O)CO2)CC1`, the AC50 was 11.3 µM (active) in assay [1] and 1.9 µM (active) in assay [2].

Turning to `c1ccc2cc3c(ccc4ccccc43)cc2c1`, the AC50 in [1] was 32.8 µM (active). Further, the call in assay [3] was inactive.

For `CN1CCN(c2ccccc2/C=C2\SCCN(c3ccc(Cl)c(Cl)c3)C2=O)CC1`, the result in [4] was inactive. For the same molecule, the AC50 in [2] is 1.9 µM (active).

Take `CC(C)(C)c1ccc(O)c(C(C)(C)C)c1`: the call in assay [5] was inactive.

On to `Oc1cccc(O)c1`, for which the AC50 in assay [6] was 10.4 µM (active).

`CCCCCCCC(=O)O`: in assay [7], the call was inactive.

Regarding `CCCCCCCCCCCCc1ccccc1S(=O)(=O)O`, the figures for the half-maximal activity concentration (AC50) in assay [6], in [8] and in [7] were 9.01 µM (active), 7.5 µM (active) and 25 µM (active), respectively.

As for `CCCOC(=O)c1ccc(O)cc1`, in [9], the AC50 is 25 µM (active). The molecule was classed as inactive in [8].

On to `NC(=O)N1C(=O)C(C(=O)c2cc(Cl)cs2)c2cc(F)c(Cl)cc21` (centres undefined), for which the molecule was classed as inactive in assay [4] and in assay [5]. The concentration at half-maximal activity (AC50) in assay [8] was 0.585 µM (active).

Regarding `CC[C@H](C)[C@@H](C(=O)O)n1sc2ccccc2c1=O`, the outcome in assay [8] and in assay [7] was inactive.

`O=c1c(-c2ccc(O)cc2)coc2cc(O)ccc12`: the result in assay [2] was inactive.

For `Oc1cc2ccccc2c2ccccc12`, in [6], the AC50 is 27.7 µM (active).

`COc1ccc([N+](=O)[O-])cc1N`: the AC50 in [6] was 12.2 µM (active).

In the case of `OC1CCCCC1`, the call in assay [9] was inactive.

Take `CCCOc1sc(C(=O)N2CCC(c3cc(CN)ccc3F)CC2)c(C)c1Br`: in assay [4], the molecule was called inactive. In addition, the AC50 in assay [10] was 36.3 µM (active); in assay [2] it was 14.3 µM (active).

`CCc1ccc(CCOc2ccc(CC3SC(=O)NC3=O)cc2)nc1` (centres undefined): the AC50 in [4] is 4.25 µM (active).

Consider `C#C[C@]1(O)CC[C@H]2[C@@H]3CCC4=CC(=O)CC[C@@H]4[C@H]3CC[C@@]21C`, for which, in assay [3], the call was inactive.

Consider `Cc1oc(-c2ccccc2)nc1CCOc1ccc(C[C@H](Nc2ccccc2C(=O)c2ccccc2)C(=O)O)cc1`, for which the AC50 in [6] is 26.5 µM (active). Also, the call in assay [10], in assay [8] and in [7] was inactive.

Turning to `O=C(O)Cc1cc(I)c(Oc2cc(I)c(O)c(I)c2)c(I)c1`, the molecule was called inactive in [5].

As to `CCN(CC)CCNc1ccc(CNC=O)c2sc3ccc(OC)cc3c(=O)c12`, the AC50 in [5] is 4.38 µM (active).

Turning to `NC(=O)N(O)[C@@H]1C=C[C@H](Oc2cccc(Oc3ccc(F)cc3)c2)C1`, the molecule was classed as inactive in assay [9] and in [6].

For the molecule `Nc1cccc2c(N)cccc12`, the outcome in [5] was inactive.

For `N#C[C@@H]1CC(F)(F)CN1C(=O)CNC1CC2CCC(C1)N2c1ncccn1` (some centres undefined), the molecule was called inactive in [6].

For the molecule `CC(C)CCCCCCOC(=O)CCCCC(=O)OCCCCCCC(C)C`, the molecule was called inactive in assay [4].

As to `Cc1cc(CCN2CCN(c3nsc4ccccc34)CC2)cc2c1NC(=O)CC2(C)C`, the outcome in [5], in [8] and in assay [7] was inactive.

For `c1ccc2c(c1)ccc1ccccc12`, in [4], the concentration at half-maximal activity (AC50) was 1.16 µM (active).

Take `CC(C)(C)c1cc(C(C)(C)C)c(O)c(C(C)(C)C)c1`: the molecule was classed as inactive in [2].
